According to PubChem BioAssay (NCATS):
Inconclusive results are not listed. A number with no mark means an inactive call. Active and inactive are the calls of the source. Calls come from the whole dose curve; as a rule, active = well fitted curve in the direction sought with a large enough effect; inconclusive = small, poorly fitted or top-dose-only effect, or another doubt; inactive = no such curve, though single readings can be large; an effect the other way counts as inactive or inconclusive.

Experiments:
[1] = Primary redox qHTS assay for identification of artifact compounds. (AID 1845223)
Outline: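 Amplex Red (25 uM) and HRP (250 mU/mL) in HBSS, with compounds for 15 min, then 250 uM DTT for 30 min, room temperature, dark. Fluorescence 525/598 nm read; normalized to DMSO and 10 uM DA3003; Hill fit.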

[2] = Quantitative High-Throughput drug screen in 47 multiple myeloma cell lines against the NCATS MIPE library collection: FR4_PLB cell viability assay (AID 1918924; note: nearly all actives have a fitted effect of over 35% in size; note: potency is the fitted concentration of half-maximal effect)
Outline: (§1)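 Myeloma cell lines, 500 cells per well, exposed to MIPE 4.0 library compounds for 48 h at 37C, 5% CO2. Viability from ATP by CellTiter-Glo luminescence; normalised to DMSO (100%) and media-only (0%) wells.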

[3] = Quantitative High-Throughput drug screen in 47 multiple myeloma cell lines against the NCATS MIPE library collection: Delta47_JCRB cell viability assay (AID 1918925; note: potency is the fitted concentration of half-maximal effect; nearly all actives have a fitted effect of over 45% in size)
Outline: (§2)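 CellTiter-Glo ATP luminescence gave viability after 48 h compound treatment at 37C of 500 multiple myeloma cells per well. Normalisation used DMSO-only wells as 100% and media-only wells as 0% viability; primary qHTS of approved and investigational drugs.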

[4] = Quantitative High-Throughput drug screen in 47 multiple myeloma cell lines against the NCATS MIPE library collection: EJM_DSMZ cell viability assay (AID 1918926; note: potency is the fitted concentration of half-maximal effect; nearly all actives have a fitted effect of over 30% in size)
Outline: as §2

[5] = Quantitative High-Throughput drug screen in 47 multiple myeloma cell lines against the NCATS MIPE library collection: AMO1_DSMZ cell viability assay (AID 1918927; note: potency is the fitted concentration of half-maximal effect; nearly all actives have a fitted effect of over 30% in size)
Outline: as §2

[6] = Quantitative High-Throughput drug screen in 47 multiple myeloma cell lines against the NCATS MIPE library collection: ARD_JJKsccE7 cell viability assay (AID 1918929; note: potency is the fitted concentration of half-maximal effect)
Outline: as §2

[7] = Quantitative High-Throughput drug screen in 47 multiple myeloma cell lines against the NCATS MIPE library collection: Karpas620_DSMZ cell viability assay (AID 1918959); note: nearly all actives have a fitted effect of over 30% in size; note: potency is the fitted concentration of half-maximal effect
Outline: as §1

[8] = Quantitative High-Throughput drug screen in 47 multiple myeloma cell lines against the NCATS MIPE library collection: KMM1_JCRB cell viability assay (AID 1918960); note: nearly all actives have a fitted effect of over 30% in size; note: potency is the fitted concentration of half-maximal effect
Outline: (§3)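 Here, 48 h treatment with MIPE 4.0 agents at 37 °C preceded an ATP luminescence read. Plating density was 500 cells per well.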

[9] = Quantitative High-Throughput drug screen in 47 multiple myeloma cell lines against the NCATS MIPE library collection: Karpas417_ECACC cell viability assay (AID 1918961); details: Karpas417 myeloma viability, CellTiter-Glo ATP luminescence, 48 h; viability (% of DMSO): at 45.8 µM (top of the series); note: potency is the fitted concentration of half-maximal effect
Outline: as §1

[10] = Quantitative High-Throughput drug screen in 47 multiple myeloma cell lines against the NCATS MIPE library collection: KHM11_PLB cell viability assay (AID 1918962); note: potency is the fitted concentration of half-maximal effect; nearly all actives have a fitted effect of over 35% in size
Outline: as §1

[11] = Quantitative High-Throughput drug screen in 47 multiple myeloma cell lines against the NCATS MIPE library collection: JIM3_ECACC cell viability assay (AID 1918963; note: potency is the fitted concentration of half-maximal effect; nearly all actives have a fitted effect of over 35% in size)
Outline: as §1

[12] = Quantitative High-Throughput drug screen in 47 multiple myeloma cell lines against the NCATS MIPE library collection: JIM1_ECACC cell viability assay (AID 1918964; note: potency is the fitted concentration of half-maximal effect)
Outline: as §2

[13] = Quantitative High-Throughput drug screen in 47 multiple myeloma cell lines against the NCATS MIPE library collection: INA6_PLB cell viability assay (AID 1918965; note: potency is the fitted concentration of half-maximal effect; nearly all actives have a fitted effect of over 55% in size)
Outline: as §1

[14] = Quantitative High-Throughput drug screen in 47 multiple myeloma cell lines against the NCATS MIPE library collection: H1112_PLB cell viability assay (AID 1918967)
Outline: as §2

[15] = Quantitative High-Throughput drug screen in 47 multiple myeloma cell lines against the NCATS MIPE library collection: Karpas25_ECACC cell viability assay (AID 1918968; note: potency is the fitted concentration of half-maximal effect; nearly all actives have a fitted effect of over 35% in size)
Outline: as §2

[16] = Quantitative High-Throughput drug screen in 47 multiple myeloma cell lines against the NCATS MIPE library collection: KMS27_JCRB cell viability assay (AID 1918970); note: nearly all actives have a fitted effect of over 30% in size; note: potency is the fitted concentration of half-maximal effect
Outline: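 Viability inhibition screen, 48 h compound exposure, luminescent ATP read-out.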

[17] = Quantitative High-Throughput drug screen in 47 multiple myeloma cell lines against the NCATS MIPE library collection: KMS12BM_JCRB cell viability assay (AID 1918971)
Outline: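 Inhibition of cell viability is measured here. Each line was plated at 500 cells per well, treated with MIPE 4.0 drugs, kept 48 hours at 37C, then assayed for ATP content by CellTiter-Glo luminescence.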

[18] = Quantitative High-Throughput drug screen in 47 multiple myeloma cell lines against the NCATS MIPE library collection: KMS12PE_JCRB cell viability assay (AID 1918972); note: nearly all actives have a fitted effect of over 30% in size; note: potency is the fitted concentration of half-maximal effect
Outline: as §1

[19] = Quantitative High-Throughput drug screen in 47 multiple myeloma cell lines against the NCATS MIPE library collection: JJN3_DSMZ cell viability assay (AID 1918966; note: potency is the fitted concentration of half-maximal effect; nearly all actives have a fitted effect of over 50% in size)
Outline: as §2

[20] = Quantitative High-Throughput drug screen in 47 multiple myeloma cell lines against the NCATS MIPE library collection: ARP1_JJKsccF8 cell viability assay (AID 1918928; note: potency is the fitted concentration of half-maximal effect; nearly all actives have a fitted effect of over 40% in size)
Outline: as §3

Nc1ccccc1NC(=O)c1ccc(CNC(=O)OCc2cccnc2)cc1
Potency [1]: inactive | Potency [2]: 2.96 µM (active) | Potency [3]: 0.372 µM (active) | Potency [4]: 3.72 µM (active) | Potency [5]: 0.833 µM (active) | Potency [6]: 0.935 µM (active) | Potency [7]: 2.64 µM (active) | Potency [8]: 0.418 µM (active) | Potency [9]: 469 nM (active) | Potency [10]: 4.18 µM (active) | Potency [11]: 2.96 µM (active) | Potency [12]: 1.48 µM (active) | Potency [13]: 418 nM (active) | Potency [14]: 2.35 µM (active) | Potency [15]: 0.833 µM (active) | Potency [16]: 0.526 µM (active) | Potency [17]: 1.32 µM (active) | Potency [18]: 0.743 µM (active)

CC(C)CC(=O)Nc1n[nH]c2c1CN(C(=O)C1CCN(C)CC1)C2(C)C
Potency [1]: inactive | Potency [2]: 1.66 µM (active) | Potency [3]: 0.166 µM (active) | Potency [4]: 1.66 µM (active) | Potency [5]: 1.66 µM (active) | Potency [6]: 1.32 µM (active) | Potency [7]: 2.64 µM (active) | Potency [8]: 1.18 µM (active) | Potency [9]: 526 nM (active) | Potency [10]: 1.18 µM (active) | Potency [11]: 0.833 µM (active) | Potency [13]: 296 nM (active) | Potency [19]: 2.09 µM (active) | Potency [14]: 3.32 µM (active) | Potency [15]: 1.87 µM (active) | Potency [16]: 1.18 µM (active) | Potency [17]: 1.66 µM (active) | Potency [18]: 2.35 µM (active)

Nc1nc(Nc2ccc(S(N)(=O)=O)cc2)nn1C(=O)c1c(F)cccc1F
Potency [1]: inactive | Potency [2]: 4.18 µM (active) | Potency [3]: 2.64 µM (active) | Potency [4]: 6.62 µM (active) | Potency [20]: 9.35 µM (active) | Potency [6]: 5.26 µM (active) | Potency [7]: 5.9 µM (active) | Potency [8]: 4.18 µM (active) | Potency [9]: 3320 nM (active) | Potency [11]: 7.43 µM (active) | Potency [13]: 1480 nM (active) | Potency [19]: 5.26 µM (active) | Potency [14]: 8.33 µM (active) | Potency [15]: 6.62 µM (active) | Potency [16]: 4.18 µM (active) | Potency [17]: 5.9 µM (active) | Potency [18]: 6.62 µM (active)

COc1cc(Nc2ncc(F)c(Nc3ccc4c(n3)N(COP(=O)(O)O)C(=O)C(C)(C)O4)n2)cc(OC)c1OC
Potency [1]: inactive | Potency [2]: inactive | Potency [3]: 5.9 µM (active) | Potency [4]: 23.5 µM (active) | Potency [5]: 5.26 µM (active) | Potency [6]: 1.18 µM (active) | Potency [8]: 1.18 µM (active) | Potency [9]: 1050 nM (active) | Potency [10]: 1.48 µM (active) | Potency [11]: 1.66 µM (active) | Potency [12]: 1.18 µM (active) | Potency [13]: 833 nM (active) | Potency [14]: 1.66 µM (active)

O=C(CCCCCCC(=O)Nc1ccc([C@H]2O[C@@H](CSc3nc(-c4ccccc4)c(-c4ccccc4)o3)C[C@@H](c3ccc(CO)cc3)O2)cc1)NO
Potency [1]: inactive | Potency [2]: 11.8 µM (active) | Potency [3]: 11.8 µM (active) | Potency [4]: 13.2 µM (active) | Potency [20]: 10.5 µM (active) | Potency [6]: inactive | Potency [7]: inactive | Potency [8]: inactive | Potency [11]: 23.5 µM (active) | Potency [12]: inactive | Potency [13]: 5260 nM (active) | Potency [14]: 13.2 µM (active) | Potency [15]: 9.35 µM (active) | Potency [16]: inactive | Potency [17]: 11.8 µM (active) | Potency [18]: inactive
